High-throughput results as filed in PubChem BioAssay.
GDH-TPI inh = GDH-TPI coupling enzyme inhibitors, primary screen, artefact control for M. tuberculosis FBA inhibitor project, biochemical, absorbance, full deck. 360,000 tested, 1.2% active. GDH-TPI coupled enzyme counterscreen, NADH absorbance. inhibition, % at 4.8 µM; in the data active = inhibition above about 30%
Anthrax LF inh2 = Bacillus anthracis LF protease inhibitors, primary screen, biochemical, multiplex microsphere, MLPCN library; multiplex microsphere protease cleavage assay; inhibition, % at 10 µM; 360,000 tested, 0.12% active; Lethal factor (Bacillus anthracis), P15917
BoNT-A LC inh2 = BoNT/A light chain protease inhibitors, primary screen, biochemical, flow cytometry, MLPCN library. Botulinum neurotoxin type A light chain protease (Clostridium botulinum A str. ATCC 3502). multiplex microsphere protease substrate cleavage. inhibition, % at 10 µM. 360,000 tested, 0.17% active. AID 588499, 2011
Autofluor counter = counter-screen for toxin protease inhibitors: compound fluorescence. 360,000 tested, 3.1% active. fluorescence intensity (concentration not given with the values). compound autofluorescence counterscreen, microsphere flow cytometry; hits give high values; in the data active = fluorescence intensity above about 16000; inconclusive = no clear call, values can overlap the other calls
BoNT F protease = BoNT/F light chain protease inhibitors, primary screen, biochemical, flow cytometry, MLPCN library | Botulinum neurotoxin type F light chain protease (Clostridium botulinum) | Multiplex microsphere protease cleavage assay | inhibition, % at 10 µM | 360,000 tested, 0.22% active | AID 588497, 2011; in the data active = inhibition above about 35%, passing the limit was not always enough; inconclusive = no clear call, values can overlap the other calls
FBA Mtb inh = Mtb FBA enzyme inhibitors, primary screen, biochemical, fluorescence, strain H37Rv | purified M. tuberculosis FBA, fluorescence read-out | inhibition, % at 1 µM | 360,000 tested, 2.3% active; in the data active = inhibition above about 27%
Target sequence (P9WQA3 whole entry, looked up): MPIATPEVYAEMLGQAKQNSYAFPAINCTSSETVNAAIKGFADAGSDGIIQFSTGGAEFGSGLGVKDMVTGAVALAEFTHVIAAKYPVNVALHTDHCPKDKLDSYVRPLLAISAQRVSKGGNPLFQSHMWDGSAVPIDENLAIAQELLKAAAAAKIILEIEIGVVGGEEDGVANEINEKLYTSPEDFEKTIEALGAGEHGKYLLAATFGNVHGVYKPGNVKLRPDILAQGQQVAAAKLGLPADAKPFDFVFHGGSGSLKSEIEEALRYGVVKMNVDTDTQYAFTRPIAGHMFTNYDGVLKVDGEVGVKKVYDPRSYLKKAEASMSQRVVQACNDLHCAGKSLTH
Each line names hits and unclear results; the compound was inactive in the other large screens. The list is not random: actives were taken first. Their share in the collection is about 6.6%. Cut-off read from the data, not from the text of the source, unless noted: active = inhibition above about 30%; inconclusive = no clear call, values can overlap the other calls; inactive = below that.

Nc1c(C(=O)NCc2ccco2)c2nc3ccccc3nc2n1CCc1ccc(F)cc1	FBA Mtb inh 28 (no result: Anthrax LF inh2, BoNT-A LC inh2, Autofluor counter, BoNT F protease)
CCC(CC)N1CCN(C(=O)c2cc(OC)c(OC)c(OC)c2)CC1	BoNT F protease inconclusive
CC(=O)Nc1ccc(S(=O)(=O)NC2(C(F)(F)F)NC(=O)N(C3CCCCC3)C2=O)cc1 (stereo unspecified)	BoNT-A LC inh2 inconclusive, Autofluor counter 23390
CCCCn1nnc(NC(=O)Cc2ccc(Cl)cc2)n1	none
Cc1ccc(S(=O)(=O)/N=C/N(C)C)cc1	none
O=S(=O)(NCc1ccc(F)cc1)c1ccc(Br)cc1Br	none
Cc1cccc(C)c1NC(=O)CSc1nnc(-c2ccco2)n1N	Autofluor counter 21789
COCc1ccc(C(=O)N2CCCC(C(=O)c3ccc(SC)cc3)C2)s1 (stereo unspecified)	Autofluor counter inconclusive
O=C(CC1S/C(=N/N=C/c2ccco2)NC1=O)Nc1cccc(Cl)c1Cl (stereo unspecified)	GDH-TPI inh 42.5
N=C1N(/N=C/c2ccccc2)C(=Nc2ccccc2)C(=S)N1c1ccccc1	Autofluor counter 18941
COc1ccc(/C=N/NC(=O)c2ccoc2C)cc1CN1CCN(c2ccc(F)cc2)CC1	none
CC1(c2nnnn2Cc2ccccc2)CCC(=O)N1Cc1cccc(C(F)(F)F)c1 (stereo unspecified)	none (no result: GDH-TPI inh, FBA Mtb inh)
CC(C)N(C(=O)CSc1ccc(S(=O)(=O)N2CCCCC2)cn1)c1ccccc1	none
COc1cc(CN2CCC(C(=O)N3CCN(c4ccccc4F)CC3)CC2)cc(OC)c1OC	Autofluor counter 16517
CCOc1ccccc1-n1c(COc2ccccc2)nnc1SCC(N)=O	none
CC(C)c1cc(N2CCC(=O)NC2=O)cc(C(=O)O)c1O	none
COc1ccc(-c2nc(C#N)c(NCCCn3ccnc3)o2)cc1OC	FBA Mtb inh active
CC(=O)Nc1cccc(C(=O)Nc2cc(C(F)(F)F)ccc2-n2cncn2)c1	none
CCOC(=O)C(NC(=O)CC)(Nc1nc2c(s1)CCCC2)C(F)(F)F (stereo unspecified)	none
Cn1c(=O)oc2cc(S(=O)(=O)NCCC(=O)N3CCN(c4ccccc4F)CC3)ccc21	none
O=C(CN1CCCCCC1)N1c2ccccc2C=Cc2ccccc21	BoNT-A LC inh2 inconclusive, Autofluor counter 19591
Cc1cc(C)cc(Nc2ccc(C(=O)O)cc2N)c1	FBA Mtb inh 118
CC(C)Cn1c(N)c(C(=O)COC(=O)c2ccncc2)c(=O)n(C)c1=O	none
Fc1c(F)c(F)c(N=Cc2ccc3ncccc3c2)c(F)c1F	none
CCCC(C(=O)NC1CCCC1)N(C(=O)Cn1nnc(-c2ccc(C)o2)n1)c1ccccc1F (stereo unspecified)	none
COc1ccc(N2CCN(C(=O)c3csc4ccccc34)CC2)cc1	Autofluor counter 16323
COCCNC(=O)C(c1ccncc1)N(Cc1ccccc1)C(=O)Cn1nnc2ccccc21 (stereo unspecified)	none
O=C(N=Nc1c(O)[nH]c2ccccc12)Nc1ccccc1	GDH-TPI inh 31
O=C(Nc1ccccc1C(=O)NCCc1ccccc1)c1ccco1	none
O=C(Nc1ccccc1C(F)(F)F)c1c(F)cccc1Cl	none
O=C1NCCN1C(=O)c1ccco1	Autofluor counter 22557
CCN(CC)c1ccc2cc(C(=O)NCc3ccc(F)cc3)c(=N)oc2c1	none
COc1ccccc1NC(=O)CSc1nnc(-c2ccco2)n1Cc1ccco1	Autofluor counter 19643
O=C(O)CNS(=O)(=O)c1cccc2nsnc12	Autofluor counter 22948
CC1=CC(C)(C)N=C(NC#N)N1	Autofluor counter 19967
CC[n+]1c(/C=C(/C)SC)sc2ccccc21	GDH-TPI inh 38.3
CCOC(=O)N1CCN(C/C(C)=C/c2ccccc2)CC1	BoNT-A LC inh2 inconclusive, Autofluor counter 20298
CCCCN(C(=O)c1cc(S(=O)(=O)N2CCCCC2)ccc1Cl)c1c(N)n(CC(C)C)c(=O)[nH]c1=O	none
CCCc1cc(C(=O)O)c2ccccc2n1	none
COc1cc2c(cc1OC)C(=O)C(Br)CC2 (stereo unspecified)	none
COc1ccc(/C(C)=N/NC(=O)c2ccc(N(C)C)cc2)cc1	GDH-TPI inh 35
CCOc1ccccc1N1CCN(Cc2cccc(OC)c2O)CC1	BoNT-A LC inh2 inconclusive, Autofluor counter 17870
O=C(O)c1cc(-c2cccc3ccccc23)nc2ccccc12	none
COc1ccc(C(=O)NCCc2nnc3ccc(SCC(=O)Nc4cc(C)on4)nn23)cc1	none
CC(C)Cc1nnc(NS(=O)(=O)c2ccccc2)s1	none
C[C@@H]1CN([C@@H](C)CO)S(=O)(=O)c2ccc(Br)cc2O[C@H]1CN(C)Cc1ccc(-c2ccccc2)cc1	none
CCOC(=O)C1CCCN(CC(O)COC(c2ccccc2)c2ccccc2)C1 (stereo unspecified)	none
CC(=NNC(=S)N(Cc1ccccn1)Cc1ccccn1)c1cnccn1	Anthrax LF inh2 40.0, BoNT F protease 44.9
CC(Oc1ccc2c3c(c(=O)oc2c1)CCC3)C(=O)NCc1ccccn1 (stereo unspecified)	none
CNc1nc2sc3c(c2c(=O)n1C)CC(C)(C)SC3	FBA Mtb inh 185
Cc1nnc(-c2cnn(-c3ccccc3)c2N)n1Cc1ccncc1	BoNT-A LC inh2 inconclusive, Autofluor counter 20279
Cc1ccc(-c2[nH]nc3c2C(c2cccnc2)C(C#N)=C(N)O3)cc1 (stereo unspecified)	BoNT-A LC inh2 inconclusive, Autofluor counter 23057
COCCOC(=O)c1cc(C(=O)c2cc(F)ccc2O)coc1=N	GDH-TPI inh 37
Cc1ccc(S(=O)(=O)N(C)C[C@@H]2OCc3cnnn3CCCC(=O)N([C@H](C)CO)C[C@@H]2C)cc1	none
COC(=O)c1scc(C)c1N/N=C(\C)c1cc(F)c(Cl)cc1F	Autofluor counter 16330
O=C(Nc1ccc(C(F)(F)F)cc1)c1ccccc1-n1cnnn1	none
O=C(Nc1ccc(-c2cn3ccsc3n2)cc1)c1ccc(F)c(S(=O)(=O)N2CCOCC2)c1	Autofluor counter 19935
O=C(C1CCCC1)N1CCN=C1SCc1cccc([N+](=O)[O-])c1	none
O=C(CN1C(=O)COc2ccc(Cl)cc21)NC1CC1	none
Cc1cc(C)n(C2CCCCC2OC(=O)CCc2ccccc2)n1 (stereo unspecified)	Anthrax LF inh2 33, BoNT-A LC inh2 inconclusive, BoNT F protease inconclusive
CC/S(C)=N/S(=O)(=O)c1ccc(C)cc1 (stereo unspecified)	none
CC(C)C(=O)Nc1ccc(NC(=O)c2cc3ccccc3o2)cc1	Autofluor counter 22449
CC(=O)Nc1cccc(C(=O)NNC(=O)c2ccc(NS(=O)(=O)c3cccs3)cc2)c1	none
